Sequences and labels used below:
B1: AATT (dsDNA)
DNA 1: GCTATCTAGTGCTCAGTACGCACTGAATTAGGAAACTTCTGGCAGGACCAGGTCATGAGATCGGAAGAGCACACGTCTGAACTCCAGTCA
DNA 2: TGACTGGAGTTCAGACGTGTGCTCTTCCGATCTCATGACCTGGTCCTGCCAGAAGTTTCCTAATTCAGTGCGTACTGAGCACTAGATAGC
RNA: AAUUUCUACUCUUGUAGAUAGGAAACUUCUGGCAGGACC
B2: AGGA (dsDNA)
DNA 1: B1 DNA 1 with A27G, T28G, T29A
DNA 2: B1 DNA 2 with A62T, A63C, T64C
RNA: B1 RNA
B3: ACTC (dsDNA)
DNA 1: B1 DNA 1 with A27C, T29C
DNA 2: B1 DNA 2 with A62G, T64G
RNA: B1 RNA
B4: ACTT (dsDNA)
DNA 1: B1 DNA 1 with A27C
DNA 2: B1 DNA 2 with T64G
RNA: B1 RNA
B5: ACTA (dsDNA)
DNA 1: B1 DNA 1 with A27C, T29A
DNA 2: B1 DNA 2 with A62T, T64G
RNA: B1 RNA
B6: ACTG (dsDNA)
DNA 1: B1 DNA 1 with A27C, T29G
DNA 2: B1 DNA 2 with A62C, T64G
RNA: B1 RNA
B7: AGGT (dsDNA)
DNA 1: B1 DNA 1 with A27G, T28G
DNA 2: B1 DNA 2 with A63C, T64C
RNA: B1 RNA
B8: AGAA (dsDNA)
DNA 1: B1 DNA 1 with A27G, T28A, T29A
DNA 2: B1 DNA 2 with A62T, A63T, T64C
RNA: B1 RNA

Changes are numbered by the printed parent chain.

The first assay deals with dAsCas12a Ultra (Acidaminococcus sp., UniProt U2UMQ6 1-1307, M537R;F870L;D908A;E993A;D1235A). Kind of assay: Spec-seq (native PAGE EMSA with sequencing of bound and unbound); 25 mM Tris-HCl pH 7.4, 150 mM KCl, 5 mM MgCl2, 10% glycerol, 1 mM DTT, 40 ng/uL salmon sperm DNA; 400 nM Cas12a, 480 nM crRNA, 50 nM library, 37 C 1 h; native PAGE at room temperature; high values mean tight binding. Particulars: protein: recombinant.
As to B1, the binding signal was -8.59 lnKA.

In the case of B2, the binding signal is -8.33 lnKA.

For the molecule B3, the binding signal was -6.74 lnKA.

With B4, the binding signal was -8.57 lnKA.

As to B5, the binding signal is -7.24 lnKA.

For the molecule B6, the binding signal was -7.71 lnKA.

B7: the binding signal was -8.68 lnKA.

As for B8, the binding signal is -8.87 lnKA.

A further assay deals with dAsCas12a E174R (Acidaminococcus sp., UniProt U2UMQ6 1-1307, E174R;D908A;E993A;D1235A). The assay is described as above. Particulars: protein: recombinant.
As to B1, the binding signal was -8.34 lnKA.

For the molecule B3, the binding signal was -6.65 lnKA.

Turning to B4, the binding signal is -8.23 lnKA.

As for B5, the binding signal is -5.96 lnKA.

As for B6, the binding signal was -7.65 lnKA.

For the molecule B8, the binding signal is -8.92 lnKA.

Another assay concerns the target dAsCas12a S542R (Acidaminococcus sp., UniProt U2UMQ6 1-1307, S542R;D908A;E993A;D1235A). The description is as above. Particulars: protein: recombinant.
For the molecule B1, the binding signal was -8.01 lnKA.

With B2, the binding signal was -8.24 lnKA.

As to B3, the binding signal is -7.33 lnKA.

Take B4: the binding signal was -7.91 lnKA.

Consider B5, for which the binding signal is -7.5 lnKA.

As to B6, the binding signal is -7.86 lnKA.

As to B7, the binding signal was -8.5 lnKA.

Consider B8, for which the binding signal was -8.59 lnKA.

The target in another assay is d-enCas12a (Acidaminococcus sp., UniProt U2UMQ6 1-1307, E174R;S542R;K548R;D908A;E993A;D1235A). The assay is described as above. The conditions noted are these: protein: recombinant.
B1: the binding signal is -5.1 lnKA.

As to B2, the binding signal is -5.52 lnKA.

Turning to B3, the binding signal is -4.8 lnKA.

In the case of B4, the binding signal was -5.7 lnKA.

For B5, the binding signal was -5.02 lnKA.

For B6, the binding signal was -5.67 lnKA.

In the case of B7, the binding signal is -5.71 lnKA.

In the case of B8, the binding signal is -5.61 lnKA.

For the next assay, the target named is d-enCas12a-Ultra (Acidaminococcus sp., UniProt U2UMQ6 1-1307, E174R;S542R;K548R;M537R;F870L;D908A;E993A;D1235A). The description is as above. Particulars: protein: recombinant.
Turning to B1, the binding signal is -2.64 lnKA.

As to B2, the binding signal was -3.42 lnKA.

Regarding B3, the binding signal is -1.58 lnKA.

Turning to B4, the binding signal was -3.19 lnKA.

Regarding B5, the binding signal was -1.82 lnKA.

As for B6, the binding signal was -2.87 lnKA.

Regarding B7, the binding signal was -3.43 lnKA.

With B8, the binding signal is -3.36 lnKA.

The values above are taken from article PMC8222333, “AsCas12a ultra nuclease facilitates the rapid generation of therapeutic cell medicines”.
